Rows were chosen to be rich in hits. Some 5.2% of all compounds tested hit in one or more screens of this group.
PostGolgi yeast: growth inhibition of a yeast mutant, post-Golgi transport screen; post-Golgi transport phenotypic cell assay; inhibition, % at 10 µM; 98,000 compounds, 0.9% hits;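 further: yeast cells grown in 1536-well plates; yeast grown about 18 h at 30C before absorbance read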
Calb biofilm kill: kills Candida albicans biofilms; 85,000 compounds, 0.14% hits; AID 834; C. albicans biofilm + clotrimazole, Alamar Blue; inhibition, % at 6 µM;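 active means inhibition above 20%; inactive means inhibition below 20%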;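 further: preformed 24 hr biofilms exposed to compound for 48 hr; 0% = biofilm without compound and 100% = blank killed by clotrimazole plus chlorhexidine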
PostGolgi ctrl: inhibits growth of the yeast control strain. efflux-deficient yeast background strain, growth absorbance A615, 16 h. inhibition, % at 10 µM. 98,000 compounds, 5% hits
EphB4 antag: antagonists of human EphB4-ephrin-B2 interaction; P54760; EphB4 LBD / TNYL-RAW-Alexa532 peptide, fluorescence polarization; inhibition, % at 7 µM; 97,000 compounds, 0.15% hits;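 active means inhibition above the screen-wide mean inhibition plus 3 SD, cut at about 15% in these data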;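 further: 0% = DMSO wells and 100% = excess unlabeled TNYL-RAW peptide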
Target sequence (P54760 whole entry, looked up, the tested form may be a part): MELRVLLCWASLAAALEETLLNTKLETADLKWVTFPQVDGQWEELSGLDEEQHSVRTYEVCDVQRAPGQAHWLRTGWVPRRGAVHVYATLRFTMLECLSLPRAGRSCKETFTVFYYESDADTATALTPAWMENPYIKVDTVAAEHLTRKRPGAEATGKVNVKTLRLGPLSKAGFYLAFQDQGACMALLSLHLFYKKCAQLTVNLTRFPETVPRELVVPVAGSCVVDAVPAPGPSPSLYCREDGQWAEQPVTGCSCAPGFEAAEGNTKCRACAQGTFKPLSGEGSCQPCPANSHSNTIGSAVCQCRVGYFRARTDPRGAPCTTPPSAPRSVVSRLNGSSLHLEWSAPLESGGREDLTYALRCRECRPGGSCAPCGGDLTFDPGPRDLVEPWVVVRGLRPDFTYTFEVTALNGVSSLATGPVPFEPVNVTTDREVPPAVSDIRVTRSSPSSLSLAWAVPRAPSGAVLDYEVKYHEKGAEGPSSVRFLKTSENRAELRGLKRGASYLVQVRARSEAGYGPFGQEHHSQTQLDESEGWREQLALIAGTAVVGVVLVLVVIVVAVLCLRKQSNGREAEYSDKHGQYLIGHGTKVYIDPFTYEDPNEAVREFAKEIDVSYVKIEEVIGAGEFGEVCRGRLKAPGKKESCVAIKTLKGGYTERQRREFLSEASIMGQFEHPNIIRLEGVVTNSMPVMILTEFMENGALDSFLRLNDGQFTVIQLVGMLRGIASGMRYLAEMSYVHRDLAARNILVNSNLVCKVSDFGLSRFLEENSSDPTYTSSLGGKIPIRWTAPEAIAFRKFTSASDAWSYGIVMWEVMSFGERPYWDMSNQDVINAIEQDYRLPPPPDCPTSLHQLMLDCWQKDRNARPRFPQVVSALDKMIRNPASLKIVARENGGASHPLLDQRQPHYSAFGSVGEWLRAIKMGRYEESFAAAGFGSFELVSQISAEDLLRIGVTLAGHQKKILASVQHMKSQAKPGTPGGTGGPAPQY
Numbers without * were called inactive; · = no result given. Unless noted, no stated cut-off is given here; in the data, active means inhibition above about 30%; inactive means the rest.

SMILES	PostGolgi yeast	Calb biofilm kill	PostGolgi ctrl	EphB4 antag
Cc1nn(C)cc1/C=C1\SC(=S)NC1=O	-2	·	-1	6
COc1ccc(NC(=O)c2cc3sccc3n2Cc2ccc(F)cc2)cc1OC	2	0	33*	11
NC(=O)c1cccc2c3c([nH]c12)CCCC3	7	9	11	-4
N#Cc1c(C(F)(F)F)cc(-c2ccco2)nc1SCc1ccncc1	0	2	49*	-2
Cc1sc2nc(SCc3nnc(-c4cccs4)o3)n(C3CCCC3)c(=O)c2c1C	26	10	30*	1
O=C1NC(=O)C2(COC3(CCCC3)OC2)S1	4	-1	35*	2
CC(C)CCn1c(SCCc2ccccc2)nc2c1c(=O)[nH]c(=O)n2C	-7	4	35*	9
CS(=O)(=O)N1CCN(C(=O)c2cccnc2)CC1	0	1	35*	-2
O=C(Nc1nnc(-c2cccs2)o1)c1cccc(C(F)(F)F)c1	73*	2	36*	3
O=C(Nc1c(-c2ccccc2)nc2sccn12)c1ccccc1	26	4	-1	·
Cc1cc(C)c(O)c(-c2cc(C(=O)NCc3ccccc3)[nH]n2)c1	-16	0	32*	3
Cc1onc(-c2ccccc2)c1C(=O)Nc1nc2c(s1)CCCC2	-8	-2	34*	1
CCOC(=O)N1CCN(c2c(NCc3ccccn3)c(=O)c2=O)CC1	-2	-2	31*	-3
CCOC(=O)c1ccc(NC(=S)NCC(O)c2ccccc2)cc1 (stereo not drawn)	2	·	1	17*
CC(C)CC(c1nnnn1Cc1ccccc1)N1CCC(C(N)=O)CC1 (stereo not drawn)	·	7	·	-3
Cc1ccc(N2CC(C(=O)NCC3CCCO3)CC2=O)cc1Cl (stereo not drawn)	-9	3	1	·
O=C(O)CCCn1nc(-c2ccccc2)c2ccccc21	-4	5	16	·
COC(=O)c1ccc2c(=O)n(CC3CCCO3)c(SCC(=O)Nc3ccccc3OC)nc2c1 (stereo not drawn)	-9	-4	33*	10
COC(=O)c1ccc(Cc2ccc(C(=O)OC)o2)o1	8	·	36*	-11
COc1ccc(OC)c2[nH]c(=O)c(CCNC(=O)c3ccc(Br)o3)cc12	-4	4	-4	5
CCCCNc1ncnc2c1cnn2-c1ccc(Cl)cc1	-2	6	35*	·
CCOC(=O)C1=C(CSc2nc(-c3ccccc3)ccc2C#N)OC(N)=C(C#N)C1c1cccnc1 (stereo not drawn)	61*	0	5	5
O=c1c2cc(Br)ccc2nc2n1CCCCC2	-2	-1	-8	2
COc1ccc(CNC(=O)C2COc3ccccc3O2)c(OC)c1 (stereo not drawn)	-3	11	1	2
CCC1SC2=NC(C)=C(C(=O)OCCOC)C(c3ccc(C(=O)OC)cc3)N2C1=O (stereo not drawn)	2	9	-3	-3
SMILES	PostGolgi yeast	Calb biofilm kill	PostGolgi ctrl	EphB4 antag
OC(COc1ccc2cc(Br)ccc2c1)CN1CCCC1 (stereo not drawn)	-3	1	16	2
N#Cc1c(-c2cccc(F)c2)cc(-c2ccccc2)nc1Br	0	·	1	7
Cc1occc1C(=O)Nc1sc2c(c1C(N)=O)CCCCC2	0	4	31*	6
COC(=O)c1cc(NS(=O)(=O)c2ccc3c(c2)CCC(=O)N3)cc(C(=O)OC)c1	9	2	-5	-2
O=C(COc1ccccc1Br)NCc1ccccn1	-6	1	32*	10
O=S(=O)(c1ccccc1)c1cnn2c(C(F)(F)F)cc(-c3ccccc3)nc12	15	·	1	0
Cc1cc(C(=O)N2CCN(C/C=C/c3ccccc3)CC2)cs1	-2	4	-9	-4
O=[N+]([O-])c1ccc(O)c(-c2nc(-c3ccccc3)c(-c3cccs3)[nH]2)c1	14	·	45*	-5
CCOC(=O)Nc1cc(=O)c2ccccc2o1	-6	3	43*	-15
Cc1ccc(NC(=O)/C(=C\c2ccc3c(c2)OCO3)NC(=O)c2ccco2)cc1	-2	·	-3	-2
O=C(NCc1ccco1)c1cc(S(=O)(=O)N2CCOCC2)ccc1Cl	5	-1	35*	1
COCCN1C(=O)c2ccccc2C(C(=O)N2CCN(c3ccccc3)CC2)C1c1ccc(F)cc1 (stereo not drawn)	-16	11	2	-2
CC12CCC(C(=O)NCc3ccccc3)(OC1=O)C2(C)C (stereo not drawn)	-2	4	6	2
O=[N+]([O-])/C=C/c1cn(Cc2ccccc2)c2ccccc12	-1	·	43*	8
COc1cc2ccccc2c2c1CCCC2=O	-7	·	13	-8
O=C(Nc1ccc(N=Nc2ccccc2)cc1)c1ccc(Cl)cc1Cl	18	·	1	-2
O=C(CSc1nnnn1-c1ccc(F)cc1)NC1CCCCC1	0	4	0	-5
Cc1ccc(S(=O)(=O)NC(C)(C)CSc2nnc(Nc3ccccc3)s2)cc1	3	5	34*	3
Cc1ccc(OCC(=O)N2N=C(C(F)(F)F)CC2(O)C(C)(C)C)cc1C (stereo not drawn)	-4	-1	33*	-8
COc1ccc(OCc2nc(N)nc(Nc3ccc(C)cc3)n2)cc1	2	4	53*	0
Cc1[nH]nc(-c2ccc(OCc3cnn(-c4ccccc4)c3)cc2O)c1Oc1ccc(F)cc1	5	·	19	-9
COc1cccc(C2NC(CC(C)C)(C(=O)O)C3C(=O)N(Cc4ccccc4)C(=O)C23)c1O (stereo not drawn)	-19	5	1	·
CCOc1cc2c3c(c1)C1(Nc4ccccc4S1)C(=O)N3C(C)(C)CC2C (stereo not drawn)	-5	3	37*	-23
N/C(Cc1ccc([N+](=O)[O-])cc1)=N\OC(=O)c1ccc2ccccc2c1	13	-2	72*	3
COCCCn1c(Cc2csc(Nc3ccc(F)cc3)n2)nnc1SCC(N)=O	-5	·	-8	4
SMILES	PostGolgi yeast	Calb biofilm kill	PostGolgi ctrl	EphB4 antag
COc1ccc(C2C=C(c3ccc(Br)s3)Nc3ncnn32)cc1OC (stereo not drawn)	2	·	35*	·
OC(CC1CC12c1ccccc1-c1ncccc12)(c1ccccc1)c1ccccc1 (stereo not drawn)	0	5	45*	-3
c1ccc(N(c2ccccc2)c2nc(-n3ccnc3)nc(-n3ccnc3)n2)cc1	100*	10	104*	-2
CCN(CC)c1ccc2cc(C(C)=O)c(=O)oc2c1	1	1	6	1
COc1ccc(NC(=O)C2CCCN2S(=O)(=O)c2cccc3cccnc23)c(OC)c1 (stereo not drawn)	97*	4	95*	-2
CN1/C(=C/C2CC(=O)N(c3cccc4ccccc34)C2=O)C(C)(C)c2ccccc21 (stereo not drawn)	5	-1	8	1
Cn1c2ccc(F)cc2c2ncn(CCN3CCOCC3)c(=O)c21	33*	9	20	-4
COc1ccc(-n2c(COc3cccc4ccccc34)nnc2SCC#N)cc1	·	4	·	-1
O=C(c1ccco1)N1CCN(CC(O)COc2ccc3oc4ccccc4c3c2)CC1 (stereo not drawn)	5	5	28	0
COC(=O)c1ccccc1S(=O)(=O)N1Cc2cc([N+](=O)[O-])ccc2Oc2ccccc21	20	-2	19	4
CCOC(=O)c1ccc(NC(=O)C(C)NS(=O)(=O)c2ccc(OC)cc2)cc1 (stereo not drawn)	-5	11	36*	4
O=C(OCc1cc(Cl)ccc1OC(F)F)c1cc(S(=O)(=O)O)ccc1O	-17	1	6	-4

High-throughput results deposited in PubChem by several laboratories.
